According to PubChem BioAssay (NCATS):
Results filed as inconclusive are left out. Active and inactive are the calls of the source. Unless noted, the call rests on the fitted dose curve; in most records, active means well fitted curve in the direction sought with a large enough effect; inconclusive means small, poorly fitted or top-dose-only effect, or another doubt; inactive means no such curve, though single readings can be large; an effect the other way counts as inactive or inconclusive.

Experiments:
[1] = target: ATP-dependent 6-phosphofructokinase (Trypanosoma brucei brucei) (UniProt O15648); test: qHTS Assay to Find Inhibitors of T. brucei phosphofructokinase: hit validation (AID 492961);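 further: luminescence reports ADP formed as PFK phosphorylates fructose-6-phosphate with ATP; on the % scale 0 is the no-effect control and ±100 the full control effect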
In short: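 Inhibition of parasite PFK is measured as reduced ADP formation, quantified via luciferase after ATP depletion. Assay used 0.1 mM ATP, 0.5 mM F6P, 1.25 nM enzyme, 45 min incubation.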

[2] = target: Luciferin 4-monooxygenase (Photinus pyralis) (UniProt P08659); test: Biochemical firefly luciferase enzyme assay for NPC (AID 624030);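 further: purified P. pyralis luciferase at 10 nM with luciferin and ATP substrate; 0% = DMSO and -100% = full luciferase inhibition by PTC124 control; nearly all actives have a fitted effect of over 70% in size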
In short: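 Purified P. pyralis luciferase at 10 nM in 50 mM Tris Acetate (final), luminescence read within 5 minutes of enzyme addition to compounds. Activity normalised to PTC124 versus DMSO; concentration-response curves classed by r2, magnitude and activity.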

[3] = S16 Schwann cell PMP22 intronic element beta-lactamase assay (AID 624044; calls by dose curve;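 further: 0% = DMSO and -100% = potassium clavulanate positive control; nearly all actives have a fitted effect of over 15% in size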); details: S16 rat Schwann cells, PMP22 element beta-lactamase FRET, 24 h; ratio activity, negative = inhibition: at 38.3 µM (top of the series)
In short: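 Rat S16 Schwann cells with beta-Lac driven by a PMP22 intronic element, compound-treated 24 h at 37 °C. LiveBLAzer FRET B/G read: 460 nm normalized to potassium clavulanate vs DMSO; 535 nm FRET as viability; concentration-effect curves classified.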

[4] = qHTS profiling for inhibitors of Plasmodium falciparum proliferation (AID 504749); further: potency means the concentration at half of the fitted maximal effect;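 on activity, negative = inhibition: 0% = DMSO vehicle and full inhibition = artemisinin control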; on all read-outs here: nearly all actives have a fitted effect of over 60% in size; details: P. falciparum in erythrocytes, SYBR Green DNA, 72 h; for activity, negative = inhibition: at 28.7 µM (top of the series)
In short: (§1)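 P. falciparum-infected erythrocytes (0.3% parasitemia, 2.5% hematocrit) incubated with compound 72 h at 37 C, 5% CO2. Parasite DNA detected by SYBR Green after lysis, overnight at room temperature; normalised to 0.29 uM artemisinin and DMSO.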

AA1029 = test: as above; details: P. falciparum in erythrocytes, SYBR Green DNA, 72 h; series mostly up to 28.7 µM
In short: as §1

CP185 = test: as above; details: P. falciparum in erythrocytes, SYBR Green DNA, 72 h; series mostly up to 28.7 µM
In short: as §1

CP192 = test: as above; details: P. falciparum in erythrocytes, SYBR Green DNA, 72 h; series mostly up to 28.7 µM
In short: as §1

CP211 = test: as above; details: P. falciparum in erythrocytes, SYBR Green DNA, 72 h; series mostly up to 28.7 µM
In short: as §1

CP238 = test: as above; details: P. falciparum in erythrocytes, SYBR Green DNA, 72 h; series mostly up to 28.7 µM
In short: as §1

CP262 = test: as above; details: P. falciparum in erythrocytes, SYBR Green DNA, 72 h; series mostly up to 28.7 µM
In short: as §1

CP269 = test: as above; details: P. falciparum in erythrocytes, SYBR Green DNA, 72 h; series mostly up to 28.7 µM
In short: as §1

CP286 = test: as above; details: P. falciparum in erythrocytes, SYBR Green DNA, 72 h; series mostly up to 28.7 µM
In short: as §1

CP315 = test: as above; details: P. falciparum in erythrocytes, SYBR Green DNA, 72 h; series mostly up to 28.7 µM
In short: as §1

CP329 = test: as above; details: P. falciparum in erythrocytes, SYBR Green DNA, 72 h; series mostly up to 28.7 µM
In short: as §1

Dd2 = test: as above; details: P. falciparum in erythrocytes, SYBR Green DNA, 72 h; series mostly up to 28.7 µM
In short: as §1

ECU = test: as above; details: P. falciparum in erythrocytes, SYBR Green DNA, 72 h; series mostly up to 28.7 µM
In short: as §1

FAB9 = test: as above; details: P. falciparum in erythrocytes, SYBR Green DNA, 72 h; series mostly up to 28.7 µM
In short: as §1

JCK = test: as above; details: P. falciparum in erythrocytes, SYBR Green DNA, 72 h; series mostly up to 28.7 µM
In short: as §1

N140 = test: as above; details: P. falciparum in erythrocytes, SYBR Green DNA, 72 h; series mostly up to 28.7 µM
In short: as §1

PC49 = test: as above; details: P. falciparum in erythrocytes, SYBR Green DNA, 72 h; series mostly up to 28.7 µM
In short: as §1

Chain of ATP-dependent 6-phosphofructokinase (Trypanosoma brucei brucei) (O15648 whole entry, looked up): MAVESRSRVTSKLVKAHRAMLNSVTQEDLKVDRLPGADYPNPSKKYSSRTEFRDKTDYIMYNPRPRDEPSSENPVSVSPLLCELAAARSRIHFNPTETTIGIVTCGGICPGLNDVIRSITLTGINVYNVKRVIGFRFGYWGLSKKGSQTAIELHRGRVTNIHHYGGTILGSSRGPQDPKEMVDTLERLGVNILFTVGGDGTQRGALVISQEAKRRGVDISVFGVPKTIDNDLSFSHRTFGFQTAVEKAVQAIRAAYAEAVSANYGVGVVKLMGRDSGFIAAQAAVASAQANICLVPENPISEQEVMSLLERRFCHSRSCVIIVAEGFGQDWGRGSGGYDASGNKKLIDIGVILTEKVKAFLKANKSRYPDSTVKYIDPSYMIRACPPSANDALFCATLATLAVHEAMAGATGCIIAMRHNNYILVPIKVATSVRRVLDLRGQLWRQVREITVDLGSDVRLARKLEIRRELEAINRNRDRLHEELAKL
Chain of Luciferin 4-monooxygenase (Photinus pyralis) (P08659 whole entry, looked up): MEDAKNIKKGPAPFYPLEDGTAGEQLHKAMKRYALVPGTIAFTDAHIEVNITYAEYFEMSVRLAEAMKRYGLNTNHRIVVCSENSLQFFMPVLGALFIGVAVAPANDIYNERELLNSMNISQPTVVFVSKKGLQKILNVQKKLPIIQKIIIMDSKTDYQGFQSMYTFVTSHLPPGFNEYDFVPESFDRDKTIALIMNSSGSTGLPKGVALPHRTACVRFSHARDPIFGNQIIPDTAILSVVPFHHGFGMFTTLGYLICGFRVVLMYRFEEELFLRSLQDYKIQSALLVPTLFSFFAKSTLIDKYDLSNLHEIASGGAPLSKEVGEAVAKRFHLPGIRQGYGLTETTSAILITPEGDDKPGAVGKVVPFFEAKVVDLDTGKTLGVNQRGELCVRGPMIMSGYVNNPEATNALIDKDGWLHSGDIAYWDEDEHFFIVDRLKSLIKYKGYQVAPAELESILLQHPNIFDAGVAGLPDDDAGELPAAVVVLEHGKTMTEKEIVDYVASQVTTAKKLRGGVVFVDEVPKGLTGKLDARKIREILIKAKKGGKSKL

OCC(CO)NC1C[C@](O)(CO)[C@@H](O)[C@H](O)[C@H]1O (some centres not stated)
inactive: Potency [1] | Potency [2] | Potency [3] | activity, negative = inhibition ([4]; parasite line A) 8.78% | activity, negative = inhibition ([4]; parasite line B) 9.25% | Potency (AA1029) | Potency (CP185) | Potency (CP192) | Potency (CP211) | Potency (CP238) | Potency (CP262) | Potency (CP269) | Potency (CP286) | Potency (CP315) | Potency (CP329) | Potency (Dd2) | Potency (ECU) | Potency (FAB9) | Potency (JCK) | Potency (N140) | Potency (PC49)

CCCCCCCCCCCCCCCC(=O)OCC(COP(=O)(O)OCC[N+](C)(C)C)OC(=O)CCCCCCCCCCCCCCC (configuration not stated)
inactive: Potency [1] | Potency [2] | Potency [3] | activity, negative = inhibition ([4]; parasite line A) -4.13% | activity, negative = inhibition ([4]; parasite line B) 3.84% | Potency (AA1029) | Potency (CP185) | Potency (CP192) | Potency (CP211) | Potency (CP238) | Potency (CP262) | Potency (CP269) | Potency (CP286) | Potency (CP315) | Potency (CP329) | Potency (Dd2) | Potency (ECU) | Potency (FAB9) | Potency (JCK) | Potency (N140) | Potency (PC49)

NC(=O)C1CC2(NC(=O)NC2=O)c2cc(F)ccc2O1 (configuration not stated)
inactive: Potency [1] | Potency [2] | activity, negative = inhibition ([4]; parasite line A) 9.13% | activity, negative = inhibition ([4]; parasite line B) 7.45% | Potency (AA1029) | Potency (CP185) | Potency (CP192) | Potency (CP211) | Potency (CP238) | Potency (CP262) | Potency (CP269) | Potency (CP286) | Potency (CP315) | Potency (CP329) | Potency (Dd2) | Potency (ECU) | Potency (FAB9) | Potency (JCK) | Potency (N140) | Potency (PC49)

C=C(NCc1ccccc1)c1ccccc1O
inactive: Potency [1] | Potency [2] | Potency [3] | activity, negative = inhibition ([4]; parasite line A) 12.8% | activity, negative = inhibition ([4]; parasite line B) 10.7% | Potency (AA1029) | Potency (CP185) | Potency (CP192) | Potency (CP211) | Potency (CP238) | Potency (CP262) | Potency (CP269) | Potency (CP286) | Potency (CP315) | Potency (CP329) | Potency (Dd2) | Potency (ECU) | Potency (FAB9) | Potency (JCK) | Potency (N140) | Potency (PC49)

Nc1nc(F)nc2c1ncn2[C@@H]1O[C@H](CO)[C@@H](O)[C@H]1O
inactive: Potency [1] | Potency [2] | Potency [3] | activity, negative = inhibition ([4]; parasite line A) 9.43% | activity, negative = inhibition ([4]; parasite line B) 14.2% | Potency (AA1029) | Potency (CP185) | Potency (CP192) | Potency (CP211) | Potency (CP238) | Potency (CP262) | Potency (CP269) | Potency (CP286) | Potency (CP315) | Potency (CP329) | Potency (Dd2) | Potency (ECU) | Potency (FAB9) | Potency (JCK) | Potency (N140) | Potency (PC49)

COC1CC2CCC(C)[C@](O)(O2)C(=O)C(=O)N2CCCCC2C(=O)OC(C(C)CC2CCC(O)C(OC)C2)CC(=O)C(C)/C=C(/C)C(O)C(OC)C(=O)C(C)CC(C)C=CC=C/C=C\1C (some centres not stated)
inactive: Potency [1] | Potency [2] | Potency [3] | Potency (CP262)
active: Potency ([4]; parasite line A) 3.55 µM | Potency ([4]; parasite line B) 1.41 µM | Potency (AA1029) 2.24 µM | Potency (CP185) 4.47 µM | Potency (CP192) 4.78 µM | Potency (CP211) 4.26 µM | Potency (CP238) 3.16 µM | Potency (CP269) 4.26 µM | Potency (CP286) 4.47 µM | Potency (CP315) 4.26 µM | Potency (CP329) 4.26 µM | Potency (Dd2) 1.58 µM | Potency (ECU) 2 µM | Potency (FAB9) 8.91 µM | Potency (JCK) 10 µM | Potency (N140) 1.26 µM | Potency (PC49) 2.24 µM

O=C(O)C(O)c1ccccc1 (configuration not stated)
inactive: Potency [1] | Potency [2] | Potency [3] | activity, negative = inhibition ([4]; parasite line A) 2.53% | activity, negative = inhibition ([4]; parasite line B) 10.7% | Potency (AA1029) | Potency (CP185) | Potency (CP192) | Potency (CP211) | Potency (CP238) | Potency (CP262) | Potency (CP269) | Potency (CP286) | Potency (CP315) | Potency (CP329) | Potency (Dd2) | Potency (ECU) | Potency (FAB9) | Potency (JCK) | Potency (N140) | Potency (PC49)

C/C1=C2/[N-]C(C(CC(N)=O)[C@@]2(C)CCC(=O)NCC(C)OP(=O)([O-])O[C@H]2[C@@H](O)[C@@H](n3cnc4cc(C)c(C)cc43)O[C@@H]2CO)[C@]2(C)N=C(/C(C)=C3N=C(/C=C4N=C1C(CCC(N)=O)C\4(C)C)[C@@H](CCC(N)=O)[C@]\3(C)CC(N)=O)[C@@H](CCC(N)=O)[C@]2(C)CC(N)=O.CC(=O)O.[Co] (some centres not stated)
inactive: Potency [1] | activity, negative = inhibition ([4]; parasite line A) -2.13% | activity, negative = inhibition ([4]; parasite line B) -2.9% | Potency (AA1029) | Potency (CP185) | Potency (CP192) | Potency (CP211) | Potency (CP238) | Potency (CP262) | Potency (CP269) | Potency (CP286) | Potency (CP315) | Potency (CP329) | Potency (Dd2) | Potency (ECU) | Potency (FAB9) | Potency (JCK) | Potency (N140) | Potency (PC49)

NCCCCC(N)C(=O)O (configuration not stated)
inactive: Potency [1] | Potency [2] | Potency [3] | activity, negative = inhibition ([4]; parasite line A) -7.93% | activity, negative = inhibition ([4]; parasite line B) 13.6% | Potency (AA1029) | Potency (CP185) | Potency (CP192) | Potency (CP211) | Potency (CP238) | Potency (CP262) | Potency (CP269) | Potency (CP286) | Potency (CP315) | Potency (CP329) | Potency (Dd2) | Potency (ECU) | Potency (FAB9) | Potency (JCK) | Potency (N140) | Potency (PC49)

CC(=O)N1CC(O)CC1C(=O)O (configuration not stated)
inactive: Potency [1] | Potency [2] | Potency [3] | activity, negative = inhibition ([4]; parasite line A) -10.1% | activity, negative = inhibition ([4]; parasite line B) -6.82% | Potency (AA1029) | Potency (CP185) | Potency (CP192) | Potency (CP211) | Potency (CP238) | Potency (CP262) | Potency (CP269) | Potency (CP286) | Potency (CP315) | Potency (CP329) | Potency (Dd2) | Potency (ECU) | Potency (FAB9) | Potency (JCK) | Potency (N140) | Potency (PC49)
